Our source for the binding signal values is publication PMC11006913.

Residue numbers refer to the chain shown, from its start.

Holding throughout (experiment): PBM; 200 nM protein, PBS
What all share (settings): dsDNA, one strand shown

In test [1] the target is T1, PAX4 (Homo sapiens, UniProt O43316 9-242).
T1 sequence: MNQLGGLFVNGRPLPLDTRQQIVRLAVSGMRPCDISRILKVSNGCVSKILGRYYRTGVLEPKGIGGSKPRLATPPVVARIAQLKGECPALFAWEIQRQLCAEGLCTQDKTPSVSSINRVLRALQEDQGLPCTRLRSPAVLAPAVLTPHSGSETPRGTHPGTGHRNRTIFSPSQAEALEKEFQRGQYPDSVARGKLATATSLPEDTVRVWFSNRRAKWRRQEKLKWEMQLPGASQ

The target of test [2] is T2, PAX4 (Homo sapiens, UniProt O43316 9-242, F177V).
T2 sequence: T1 sequence with F169V

For test [3], the target named is T3, PAX4 (Homo sapiens, UniProt O43316 9-242, F177Y).
T3 sequence: T1 sequence with F169Y

Test [4] concerns the target VAX1 (Homo sapiens, UniProt Q5SQQ9 86-172).
The target in test [5] is VAX1 (Homo sapiens, UniProt Q5SQQ9 86-172, T142I).
For test [6], the target named is T4, PAX4 (Homo sapiens, UniProt O43316 9-242, R227W).
T4 sequence: T1 sequence with R219W

Test [7] has as its target VAX1 (Homo sapiens, UniProt Q5SQQ9 86-172, K157R).
The target of test [8] is T5, SIX6 (Homo sapiens, UniProt O95475 114-200, L167M).
T5 sequence: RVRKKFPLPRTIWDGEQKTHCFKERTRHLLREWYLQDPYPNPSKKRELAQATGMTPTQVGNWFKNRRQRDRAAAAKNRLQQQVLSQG

In test [9] the target is T6, SIX6 (Homo sapiens, UniProt O95475 114-200, L143I).
T6 sequence: T5 sequence with L30I, M54L

Test [10] concerns the target T7, SIX6 (Homo sapiens, UniProt O95475 114-200, L143M).
T7 sequence: T5 sequence with L30M, M54L

Test [11] deals with T8, SIX6 (Homo sapiens, UniProt O95475 114-200, T165I).
T8 sequence: T5 sequence with T52I, M54L

VAX1 (Homo sapiens, UniProt Q5SQQ9 86-172), sequence (Q5SQQ9 86-172): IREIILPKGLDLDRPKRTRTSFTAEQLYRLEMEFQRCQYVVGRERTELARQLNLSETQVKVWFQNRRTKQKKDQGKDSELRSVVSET
VAX1 (Homo sapiens, UniProt Q5SQQ9 86-172, T142I), sequence (Q5SQQ9 86-172 T142I): as the sequence (Q5SQQ9 86-172) above, with T57I counted along it
VAX1 (Homo sapiens, UniProt Q5SQQ9 86-172, K157R), sequence (Q5SQQ9 86-172 K157R): as the sequence (Q5SQQ9 86-172) above, with K72R counted along it

As to AATTGCGA, the binding signal in the test with PAX4 [1] was 10.7 upbm affinity estimate (log intensity, higher = more binding, comparable within an allelic series); with PAX4 [2] it was 9.91 upbm affinity estimate (log intensity, higher = more binding, comparable within an allelic series); with PAX4 [3] it was 10 upbm affinity estimate (log intensity, higher = more binding, comparable within an allelic series); in the test with VAX1 [4], 9.89 upbm affinity estimate (log intensity, higher = more binding, comparable within an allelic series); with VAX1 [5], 9.67 upbm affinity estimate (log intensity, higher = more binding, comparable within an allelic series); in the test with PAX4 [6] it was 10.1 upbm affinity estimate (log intensity, higher = more binding, comparable within an allelic series). In addition, the binding signal in the test with VAX1 [7] was 9.62 upbm affinity estimate (log intensity, higher = more binding, comparable within an allelic series).

For ATTTTGGA, the binding signal was 10.5 upbm affinity estimate (log intensity, higher = more binding, comparable within an allelic series) with PAX4 [1] and 10 upbm affinity estimate (log intensity, higher = more binding, comparable within an allelic series) in the test with PAX4 [3].

Regarding CACGTATC, the binding signal with SIX6 [8] is 10.2 upbm affinity estimate (log intensity, higher = more binding, comparable within an allelic series).

Consider ACTAACTA, for which the binding signal in the test with PAX4 [1] is 10.8 upbm affinity estimate (log intensity, higher = more binding, comparable within an allelic series); with PAX4 [2], 10.1 upbm affinity estimate (log intensity, higher = more binding, comparable within an allelic series); with PAX4 [3] it was 10.1 upbm affinity estimate (log intensity, higher = more binding, comparable within an allelic series); with PAX4 [6], 10.2 upbm affinity estimate (log intensity, higher = more binding, comparable within an allelic series).

As for AAAACCAT, the binding signal is 10.5 upbm affinity estimate (log intensity, higher = more binding, comparable within an allelic series) with PAX4 [1]; 9.98 upbm affinity estimate (log intensity, higher = more binding, comparable within an allelic series) in the test with PAX4 [3]; 10.1 upbm affinity estimate (log intensity, higher = more binding, comparable within an allelic series) in the test with PAX4 [6].

With CCACGTTA, the binding signal was 10.7 upbm affinity estimate (log intensity, higher = more binding, comparable within an allelic series) in the test with PAX4 [1]; 10.1 upbm affinity estimate (log intensity, higher = more binding, comparable within an allelic series) with PAX4 [2]; 10.1 upbm affinity estimate (log intensity, higher = more binding, comparable within an allelic series) with PAX4 [3]; 10.2 upbm affinity estimate (log intensity, higher = more binding, comparable within an allelic series) with PAX4 [6].

Regarding GGGGGATA, the binding signal with SIX6 [8] is 10.8 upbm affinity estimate (log intensity, higher = more binding, comparable within an allelic series).

In the case of ATATACTC, the binding signal is 10.7 upbm affinity estimate (log intensity, higher = more binding, comparable within an allelic series) in the test with SIX6 [8] and 10.4 upbm affinity estimate (log intensity, higher = more binding, comparable within an allelic series) with SIX6 [9].

ACTGATGC: the binding signal is 10.6 upbm affinity estimate (log intensity, higher = more binding, comparable within an allelic series) in the test with PAX4 [1]; 9.94 upbm affinity estimate (log intensity, higher = more binding, comparable within an allelic series) with PAX4 [2]; 10 upbm affinity estimate (log intensity, higher = more binding, comparable within an allelic series) with PAX4 [3]; 10 upbm affinity estimate (log intensity, higher = more binding, comparable within an allelic series) in the test with PAX4 [6].

Take ATATACCC: the binding signal was 11.1 upbm affinity estimate (log intensity, higher = more binding, comparable within an allelic series) with SIX6 [8]; 10.9 upbm affinity estimate (log intensity, higher = more binding, comparable within an allelic series) in the test with SIX6 [10]; 10.4 upbm affinity estimate (log intensity, higher = more binding, comparable within an allelic series) in the test with SIX6 [9]; 11 upbm affinity estimate (log intensity, higher = more binding, comparable within an allelic series) in the test with SIX6 [11].

As for GTTAACCA, the binding signal with PAX4 [1] was 10.5 upbm affinity estimate (log intensity, higher = more binding, comparable within an allelic series); in the test with PAX4 [2] it was 9.85 upbm affinity estimate (log intensity, higher = more binding, comparable within an allelic series); with PAX4 [3], 9.89 upbm affinity estimate (log intensity, higher = more binding, comparable within an allelic series); in the test with PAX4 [6] it was 9.96 upbm affinity estimate (log intensity, higher = more binding, comparable within an allelic series).

CGACACCA: the binding signal in the test with SIX6 [8] was 9.52 upbm affinity estimate (log intensity, higher = more binding, comparable within an allelic series).

As for TATATCCA, the binding signal in the test with SIX6 [8] was 10.7 upbm affinity estimate (log intensity, higher = more binding, comparable within an allelic series).

As to GGCGATAC, the binding signal with SIX6 [8] was 10.1 upbm affinity estimate (log intensity, higher = more binding, comparable within an allelic series).

As for ATATACCA, the binding signal with SIX6 [8] is 10.7 upbm affinity estimate (log intensity, higher = more binding, comparable within an allelic series).

CATATCGA: the binding signal with SIX6 [8] was 10.2 upbm affinity estimate (log intensity, higher = more binding, comparable within an allelic series).

In the case of CCGTATCG, the binding signal with SIX6 [8] was 9.97 upbm affinity estimate (log intensity, higher = more binding, comparable within an allelic series).

Regarding CGGATATA, the binding signal with SIX6 [8] was 10.8 upbm affinity estimate (log intensity, higher = more binding, comparable within an allelic series).

With CGTATCGA, the binding signal with SIX6 [8] is 10 upbm affinity estimate (log intensity, higher = more binding, comparable within an allelic series).

With ATCTATAC, the binding signal with SIX6 [8] is 10.7 upbm affinity estimate (log intensity, higher = more binding, comparable within an allelic series); with SIX6 [9], 10.4 upbm affinity estimate (log intensity, higher = more binding, comparable within an allelic series); in the test with PAX4 [3] it was 10.4 upbm affinity estimate (log intensity, higher = more binding, comparable within an allelic series).

For AATATACC, the binding signal in the test with SIX6 [8] is 10.9 upbm affinity estimate (log intensity, higher = more binding, comparable within an allelic series).

For AATAACGG, the binding signal with PAX4 [1] was 10.8 upbm affinity estimate (log intensity, higher = more binding, comparable within an allelic series); with PAX4 [2], 10 upbm affinity estimate (log intensity, higher = more binding, comparable within an allelic series); in the test with PAX4 [3], 10.1 upbm affinity estimate (log intensity, higher = more binding, comparable within an allelic series); with PAX4 [6], 10.1 upbm affinity estimate (log intensity, higher = more binding, comparable within an allelic series).

Regarding GAGATATA, in the test with SIX6 [8], the binding signal is 10.8 upbm affinity estimate (log intensity, higher = more binding, comparable within an allelic series).
